# Source: PubChem BioAssay
# Sampled rows, rich in hits. Any-hit rate of the full collection: about 5.7%.
# DAX1 inh-1: NR0B1 (DAX1) inhibition | inhibition, % at 6.75 µM | HEK293 Gal4-DAX1 luciferase reporter, luminescence | 340,000 compounds, 0.99% hits | P51843;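 active = inhibition above the mean over all tested compounds plus 3 SD, cut at about 4.2% in these data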;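 note: 0% = DAX1-transfected cells with DMSO and 100% = empty-vector control cells with DMSO; inhibition shows as a rise in luminescence from relieved DAX1 repression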
# Target sequence (P51843 207-470 limits assumed): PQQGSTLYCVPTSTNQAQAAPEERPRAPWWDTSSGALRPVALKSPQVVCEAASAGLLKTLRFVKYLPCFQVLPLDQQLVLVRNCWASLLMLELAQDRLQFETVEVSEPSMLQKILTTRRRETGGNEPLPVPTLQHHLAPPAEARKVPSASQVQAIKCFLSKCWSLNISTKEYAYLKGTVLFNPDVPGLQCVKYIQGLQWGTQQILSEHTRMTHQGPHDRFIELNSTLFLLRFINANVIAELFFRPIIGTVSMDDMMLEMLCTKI
# DAX1 inh-2: inhibitors of DAX1 repression of SF-1 activated StAR promoter; HEK293T StAR-luciferase reporter, SF-1/DAX-1 repression relief; inhibition, % at 6.8 µM; 370,000 compounds, 1.1% hits; AID 652010;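 active = inhibition above the mean over all tested compounds plus 3 SD, cut at about 3.6% in these data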;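 note: 0% = DAX-1 cells with DMSO and 100% = cells lacking DAX-1 with DMSO; higher inhibition means more luminescence from relief of DAX-1 repression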
# hgDAF12 agonist: activates the H. glycines DAF-12 receptor ligand-binding domain; activation, % at 6.8 µM; 370,000 compounds, 1.8% hits; HEK293 GAL4-hgDAF12 UAS-luciferase reporter, agonist luminescence; normalized to butyrate control;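 active = activation above a cutoff set at the mean of all screened compounds plus 3 SD, cut at about 10% in these data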;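 note: 0% = DMSO wells and 100% = sodium butyrate wells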
# ssDAF12 agonist: S. stercoralis DAF-12 activation, primary screen; activation, % at 6.8 µM; HEK293 ssDAF-12/GRIP1 lit1-tk-luc reporter, luminescence; % of 3 µM dafachronic acid response; 370,000 compounds, 1% hits;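 active = activation above the mean over all tested compounds plus 3 SD, cut at about 0.9% in these data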;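 note: 0% = DMSO-only wells and 100% = 3 µM delta7-dafachronic acid wells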
# hcDAF-12 act: activators of H. contortus DAF-12 nuclear receptor; HEK293 hcDAF-12 lit1-tk-luc reporter, luminescence; 0% DMSO, 100% Δ7-dafachronic acid; activation, % at 6.8 µM; 370,000 compounds, 1.4% hits; AID 652067;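 active = activation above the mean of all tested compounds plus 3 SD, cut at about 5.5% in these data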;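 note: 100% = response to 3 µM Δ7-dafachronic acid high control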
# AHR act: human AHR activation; AID 2796; activation, % at 5 µM; AHR-responsive luciferase reporter cells, luminescence; P35869; 320,000 compounds, 2.5% hits; in the data active = activation above about 47%;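 note: 0% = vehicle wells and 100% = reference agonist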
# * marks the source's active call; other numbers are inactive results; . = not tested or not shown.
SMILES,DAX1 inh-1,DAX1 inh-2,hgDAF12 agonist,ssDAF12 agonist,hcDAF-12 act,AHR act
Cn1cccc1CNCCc1ccccc1,.,.,.,.,.,1
CC/C(=N\Nc1ccccc1)c1c(O)n(C)c(=O)n(C)c1=O,-1,0,0,-1,4,33
C/C(=N\NC(=O)c1ccccc1)c1c(O)n(Cc2ccccc2)c(=O)[nH]c1=O,.,1,11*,-1,3,8
O=[N+]([O-])c1ccc(C(=Nc2ccccc2)N2CC2)cc1,0,2,4,-1,1,.
Cc1cc(/C=C2/C(=O)NC(=O)N(c3ccc(Br)cc3)C2=O)c(C)n1C,3,0,3,0,5.9*,26
Cc1ccc(/C=C2\C(=O)NC(=S)N(c3ccccc3F)C2=O)s1,1,0,-1,-2,1,2
Cc1ccc(-n2c(O)c(C=NCCN3CCOCC3)c(=O)[nH]c2=O)cc1,1,0,1,-1,-1,0
O=[N+]([O-])c1ccc(N2CCNCC2)cc1NCc1ccco1,0,0,1,-1,-1,71*
CN(C(=O)Oc1ccc(C(C)(C)C)cc1)c1ccccc1,0,0,11*,-1,-2,0
CCOc1cc(/C=C2\C(=O)NC(=O)N(C)C2=O)cc([N+](=O)[O-])c1O,13*,0,4,-2,0,-2
C/C=C(\C)C(=O)N[C@@H](c1ccccc1)[C@@H](O)C(=O)O[C@H]1C[C@@]2(O)[C@@H](OC(=O)c3ccccc3)C3[C@](C)(C(=O)[C@H](O)C(=C1C)C2(C)C)[C@@H](O)C[C@H]1OC[C@@]31OC(C)=O (stereo partly drawn),-5,-4,-2,-2,-1,1
C=CCn1c(O)c(C(CC)=NCc2ccco2)c(=O)[nH]c1=O,4.9*,0,0,0,0,2
CC(=NCc1ccc2c(c1)OCO2)c1c(O)n(-c2ccccc2)c(=O)[nH]c1=O,0,0,-2,-2,-2,9
CC(CC(C#N)(c1ccccc1)c1ccccc1)N(C)C (stereo not drawn),0,0,-1,-1,0,0
CC(=O)OC1N=C(c2ccccc2Cl)c2cc(Br)ccc2NC1=O (stereo not drawn),0,0,-1,-2,-1,6
COc1ccc(-c2nc3ccccc3c(=O)o2)cc1,0,2,6,0,5.9*,12
CCCCn1c(O)c(/C=C2/C=CC=N2)c(=O)[nH]c1=O,5.4*,0,0,-1,-2,5
CC(=NCCc1ccccc1)c1c(O)n(C)c(=O)n(C)c1=O,4,0,-2,-1,-1,8
COc1ccc(-n2c(-c3ccc(C)cc3)nc3ccccc3c2=O)cc1,2,0,1,-1,-1,0
CC12CC[C@H]3[C@@H](CCC4(O)C[C@H](O)CCC34/C=N/NC(=O)c3ccccc3F)C1(O)CCC2C1=CC(=O)OC1 (stereo partly drawn),1,0,6,-1,4,19
COc1ccc(-c2nn(CCC#N)cc2C(=O)Nc2ccccc2Br)cc1,-2,0,0,-2,-1,-2
O=c1[nH]c(=S)[nH]c(O)c1/C=C1/C=c2ccccc2=N1,3,0,3,0,5.8*,18
CN(C)c1ccc(/C=C2\C(=O)NC(=O)N(CCc3ccc(F)cc3)C2=O)cc1,5.5*,0,-1,-2,-1,-2
O=C(NN=Cc1ccc(N(CCCl)CCCl)cc1Cl)c1cccnc1,-2,-2,-4,-2,-2,.
CC(=O)O[C@@]12CO[C@@H]1C[C@H](O)[C@@]1(C)C(=O)[C@H](O)C3=C(C)[C@@H](O)C[C@@](O)([C@@H](OC(=O)c4ccccc4)C12)C3(C)C (stereo partly drawn),4.3*,1,1,-1,0,-1
N#CC1=C(N)Oc2c(c(=O)sc3ccccc23)C1c1cccnc1 (stereo not drawn),-1,4.1*,0,-2,0,4
COc1ccc(Br)cc1CNCCc1ccc2c(c1)OCO2,2,0,0,-2,-1,21
COc1ccc(-c2nn(CCC#N)cc2C(=O)Nc2ccccc2Br)cc1[N+](=O)[O-],4.9*,0,0,-2,-2,2
